Reference: PubChem BioAssay (NCI)
Several values for one entry are separate records, joined by “and”; a condition that tells them apart may be missing. Equal entries are not always repeated. The panel holds about 83,000 compounds, 20% with a hit somewhere; the sample as a whole holds those more often.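 Method: cells in 96-well plates; compound added at one concentration; 48 h incubation; percent growth measured; values under 10 scored active.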 Values without a mark were called inactive. Activity calls are given as the source filed them.

Each molecule was assayed on SW-620 colon (assay: NCI-60 one-dose screen, 48 h (100 = growth as untreated, 0 = no growth, -100 = all killed)). Settings: 10 µM unless noted.

Structure (SMILES) | growth
O=C1c2ccccc2C(=O)N1c1ccccc1 | 109%
c1ccc2c(c1)Nc1cc3ccccc3cc1N2 | 18.8%
CCC(CCCN(CC)CCc1ccccc1)OC(=O)c1cc(OC)c(OC)c(OC)c1 (stereo not given) | 82.9%
O=C(Nc1cccc(Br)c1)Oc1ccc(Cl)c2cccnc12 | 26.1% [100 µM]
CCCCCCC(C)c1ccccc1O (stereo not given) (tested in a mixture with another compound) | 103%
O=C1c2cccnc2-c2nccc3c2c1nc1cc(Br)ccc13 | -63.4% (active) and -74.8% (active)
CNc1ccc(N)cc1 | 104%
Cc1c2ccccc2c(C)c2c1ccc1ccccc12 | 99.9%
O=[N+]([O-])c1ccc(N=Nc2ccc(O)cc2O)cc1 | 47.8%
CN(C)CCOc1ccc2c(c1)C(=O)/C(=C\c1ncc([N+](=O)[O-])n1C)C2 | -31.6% (active)
C1=C(c2ccccc2)C(c2ccc(OCCN3CCCCC3)cc2)Oc2ccccc21 (stereo not given) | 16.2%
CN(C)C(=O)SC1=C(c2c(Cl)cccc2Cl)C(=O)c2ccccc21 | -83.9% (active)
N#CSCc1ccc(CSC#N)c(Cl)c1 | 25.4%
COc1ccccc1/C=C\C(=O)c1ccccc1 | 2.63% (active)
CN(C)c1ccc(C(=C2C=CC(=[N+](C)C)C=C2)c2ccc(N(C)C)cc2)cc1 (tested in a mixture with another compound) | -72.3% (active)
O=C1C=CC(=O)N1C1c2ccccc2-c2ccccc21 | 14.7%
CCOC(=O)/C=C/c1ccc([N+](=O)[O-])o1 | 8.72% (active)

Structure (SMILES) | growth
COC(=O)c1nc(=S)[nH]c(C(=O)OC)c1C(=O)c1ccc2ccccc2c1 | 101%
CC1OC2CC(=O)OC2C2=C1C(=O)c1c(O)cccc1C2=O (stereo not given) | -76.4% (active)
CC(=Nc1ccc(N(C)C)cc1)c1ccccc1 | 42.6%
O=C1NC(=O)/C(=C/C=C/c2ccccc2)S1 | 61.4%
CCCCCC(CCCCC)C(=O)O | 110%
Oc1c(Br)c(Br)c(O)c(Br)c1Br | 8.91% (active)
Cc1cc2nc(CS)[nH]c2cc1C | 84.7%
COc1ccc2nc3cc(Cl)ccc3c(NCCNc3c4ccc(Cl)cc4nc4ccc(OC)cc34)c2c1 | -50.4% (active)
CC1(C)CC([P+](c2ccccc2)(c2ccccc2)c2ccccc2)=NN1 | 47.6%
S=C(NCCNC(=S)[S][Sn]([c]1ccccc1)([c]1ccccc1)[c]1ccccc1)[S][Sn]([c]1ccccc1)([c]1ccccc1)[c]1ccccc1 | -97.5% (active)
O=C1c2ccccc2C(=O)c2sc(Nc3cccc(Cl)c3)nc21 | -54.6% (active)
CCCCCCCCCCCCCCCC[N+](C)(CCO)Cc1cnc[nH]1 (stereo not given) | -27% (active)
C/C=C1\SC(=S)NC1=O | 112%
Cn1c2c(c3ccccc31)CCN1C[C@@H]3CCCC[C@H]3C[C@@H]21 | 13.5%
O=C1OCc2cccc3cccc1c23 | 98.2%
O=C(Nc1ccccc1)c1cc(Cl)ccc1O | 63.3%

These molecules were tested on MCF7 breast in the same assay as above. Settings: 10 µM.

Structure (SMILES) | growth
O=C1c2ccccc2C(=O)N1c1ccccc1 | 96.6%
c1ccc2c(c1)Nc1cc3ccccc3cc1N2 | 2.88% (active)
CCC(CCCN(CC)CCc1ccccc1)OC(=O)c1cc(OC)c(OC)c(OC)c1 (stereo not given) | 85.9%
CCCCCCC(C)c1ccccc1O (stereo not given) (tested in a mixture with another compound) | 116%
O=C1c2cccnc2-c2nccc3c2c1nc1cc(Br)ccc13 | -41.9% (active) and -57.8% (active)
CNc1ccc(N)cc1 | 96.3%
Cc1c2ccccc2c(C)c2c1ccc1ccccc12 | 32.2%
O=[N+]([O-])c1ccc(N=Nc2ccc(O)cc2O)cc1 | 26%
CN(C)CCOc1ccc2c(c1)C(=O)/C(=C\c1ncc([N+](=O)[O-])n1C)C2 | -30.7% (active)
C1=C(c2ccccc2)C(c2ccc(OCCN3CCCCC3)cc2)Oc2ccccc21 (stereo not given) | 6.42% (active)
CN(C)C(=O)SC1=C(c2c(Cl)cccc2Cl)C(=O)c2ccccc21 | -43.6% (active)
N#CSCc1ccc(CSC#N)c(Cl)c1 | 22.7%
COc1ccccc1/C=C\C(=O)c1ccccc1 | 5.24% (active)
CN(C)c1ccc(C(=C2C=CC(=[N+](C)C)C=C2)c2ccc(N(C)C)cc2)cc1 (tested in a mixture with another compound) | -92.3% (active)
O=C1C=CC(=O)N1C1c2ccccc2-c2ccccc21 | 85.8%
CCOC(=O)/C=C/c1ccc([N+](=O)[O-])o1 | 25.5%

Structure (SMILES) | growth
COC(=O)c1nc(=S)[nH]c(C(=O)OC)c1C(=O)c1ccc2ccccc2c1 | 94.4%
CC1OC2CC(=O)OC2C2=C1C(=O)c1c(O)cccc1C2=O (stereo not given) | -45.2% (active)
CC(=Nc1ccc(N(C)C)cc1)c1ccccc1 | 20.8%
O=C1NC(=O)/C(=C/C=C/c2ccccc2)S1 | 19.1%
CCCCCC(CCCCC)C(=O)O | 100%
Oc1c(Br)c(Br)c(O)c(Br)c1Br | 67%
Cc1cc2nc(CS)[nH]c2cc1C | 82.9%
COc1ccc2nc3cc(Cl)ccc3c(NCCNc3c4ccc(Cl)cc4nc4ccc(OC)cc34)c2c1 | -70% (active)
CC1(C)CC([P+](c2ccccc2)(c2ccccc2)c2ccccc2)=NN1 | 5.67% (active)
S=C(NCCNC(=S)[S][Sn]([c]1ccccc1)([c]1ccccc1)[c]1ccccc1)[S][Sn]([c]1ccccc1)([c]1ccccc1)[c]1ccccc1 | -99.8% (active)
O=C1c2ccccc2C(=O)c2sc(Nc3cccc(Cl)c3)nc21 | -59% (active)
CCCCCCCCCCCCCCCC[N+](C)(CCO)Cc1cnc[nH]1 (stereo not given) | -18.4% (active)
C/C=C1\SC(=S)NC1=O | 86.9%
Cn1c2c(c3ccccc31)CCN1C[C@@H]3CCCC[C@H]3C[C@@H]21 | 13.9%
O=C1OCc2cccc3cccc1c23 | 86.3%
O=C(Nc1ccccc1)c1cc(Cl)ccc1O | 81.9%
